Results filed as inconclusive are left out. A number with no mark means an inactive call. Activity calls are given as the source filed them. Calls come from the whole dose curve; as a rule, active = well fitted activation curve with a large enough effect; inconclusive = small, poorly fitted or top-dose-only effect; inactive = no such curve, though single readings can be large or run the other way.
Potency is the fitted concentration of half-maximal effect.

The assay deals with Cellular tumor antigen p53 (Homo sapiens) (UniProt P04637). The assay is described as follows: Primary qHTS for small molecule compounds that upregulate eGFP-tagged delta133p53alpha (in N-terminal) cells. (AID 2060322).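 For activation: cells pre-induced with doxycycline then dosed without doxycycline; series mostly up to about 56 µM; 0% = DMSO vehicle and 100% = reference activator.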 Note: nearly all actives have a fitted effect of over 75% in size. Particulars: NCI-H358 eGFP-delta133p53alpha fluorescence, 24 h; activation: stronger effect = higher value. Summed up: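 NCI-H358 cells pre-induced 24 h with 10 ng/ml doxycycline for eGFP-delta133p53alpha, plated dox-free and exposed 24 h at 37C to titrated compounds. Fixed, Hoechst-stained; gated GFP peak intensity by laser scanning cytometry, normalized to DMSO (0%) and 57.5 uM 5-azacytidine (100%).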
Cellular tumor antigen p53 (Homo sapiens), sequence (P04637 whole entry, looked up): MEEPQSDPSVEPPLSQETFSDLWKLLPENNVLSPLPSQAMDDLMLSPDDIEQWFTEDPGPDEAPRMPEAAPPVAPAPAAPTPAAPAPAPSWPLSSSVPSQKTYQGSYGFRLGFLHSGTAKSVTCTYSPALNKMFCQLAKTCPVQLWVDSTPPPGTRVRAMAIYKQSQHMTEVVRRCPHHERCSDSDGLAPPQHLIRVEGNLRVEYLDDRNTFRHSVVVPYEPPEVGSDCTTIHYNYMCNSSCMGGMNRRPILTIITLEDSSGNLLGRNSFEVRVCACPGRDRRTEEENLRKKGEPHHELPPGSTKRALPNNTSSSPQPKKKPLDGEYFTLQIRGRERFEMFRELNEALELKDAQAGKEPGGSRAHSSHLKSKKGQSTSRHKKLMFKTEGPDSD
(In general: qHTS replaces the single test concentration by a dilution series.)
In the case of `OCc1cccnc1`, the activation is -5.02%.
With `Cc1oc(=O)oc1COC(=O)[C@@H]1N2C(=O)[C@@H](NC(=O)[C@H](N)c3ccccc3)[C@H]2SC1(C)C`, the activation was -5.08%.
On the same count and under the same terms, the figure for `CC(C)NCC(O)c1ccc2ccccc2c1` (stereo not given) is -2.82%.
For the compound `O=C1CC2(CCCC2)CC(=O)N1CCNCC1COc2ccccc2O1` (stereo not given), the activation was -5.86%.
As to `O=C(CS(=O)Cc1ccco1)NCC=CCOc1cc(CN2CCCCC2)ccn1` (stereo not given), the activation was 38.6%.
The same measure, in the same setting: the figure for `COc1ccnc2c1CCCCC2S(=O)c1nc2ccccc2[nH]1` (stereo not given) is 11.9%; for `CCCSc1ccc2nc(NC(=O)OC)[nH]c2c1` it is 6.69%.
With `CC(C)=CCC/C(C)=C/CO`, the activation was -11.9%.
With `CS[C@H]1SC[C@@H]2C(=O)N(C)[C@H](C(C)C)C(=O)OC[C@H](NC(=O)c3cnc4ccccc4n3)C(=O)N[C@H](C)C(=O)N(C)[C@@H]1C(=O)N(C)[C@H](C(C)C)C(=O)OC[C@H](NC(=O)c1cnc3ccccc3n1)C(=O)N[C@H](C)C(=O)N2C`, the Potency is 34.3 nM (active).
Regarding `O=c1cc[nH]c(=S)[nH]1`, the activation was 7.34%.
As to `CC(=O)[C@H]1CC[C@H]2[C@@H]3C[C@H](C)C4=CC(=O)CC[C@]4(C)[C@H]3[C@@H](O)C[C@]12C`, the activation is -15.9%.
Still for that read-out and setting: the result for `CN1[C@@H]2CC[C@H]1CC(OC(=O)C(O)c1ccccc1)C2` (stereo not given in full) reads 5.08%; that for `CC(=O)NCC(=O)N1[C@H]2CC[C@H]1c1cc(Nc3ncc(C(F)(F)F)c(NC4CCC4)n3)ccc12`, 32.7%; that for `C1=CC2C3C=CC(C3)C2C1` (stereo not given), 16.4%.
The same measure, in the same setting: the result for `CCN(CCCCOC(=O)c1ccc(OC)c(OC)c1)C(C)Cc1ccc(OC)cc1` (stereo not given) reads -6.69%; that for `CC1CC(OC(=O)c2ccccc2O)CC(C)(C)C1` (stereo not given), -0.565%; that for `OCC(O)CS` (stereo not given), -8.47%.
The same measure, in the same setting: the figure for `O=c1cc[nH]c(=O)[nH]1` is -12.6%; for `O=c1[nH]c(=O)n([C@H]2C[C@@H](O)[C@@H](CO)O2)cc1I` it is 6.89%; for `Cc1nc(NC(=O)N2CCC[C@@H]2C(N)=O)sc1-c1csc(C(C)(C)C)n1` it is -6.14%.
Take `O=C(Nc1ccc([N+](=O)[O-])cc1)Nc1ccc([N+](=O)[O-])cc1`: the activation is -25.9%.
With `C[C@H](O)C(=O)Nc1c(I)c(C(=O)NC(CO)CO)c(I)c(C(=O)NC(CO)CO)c1I`, the activation was 10.9%.
The same measure, in the same setting: the result for `C#CC(C)(CC)OC(=O)c1ccccc1C(=O)O` (stereo not given) reads -11.9%; that for `O=C(O)c1ccccc1Nc1cc(Cl)ccc1C(=O)O`, -31%.
On the same count and under the same terms, the figure for `COc1cc(OC)cc(-c2ccc3ncc4ccc(=O)n(-c5ccc(N6CCNCC6)c(C(F)(F)F)c5)c4c3c2)c1` is -7.04%; for `OC(CCN1CCCC1)(c1ccccc1)C1CCCCC1` (stereo not given) it is 20.1%; for `CCCCN(CCCC)CCCOC(=O)c1ccc(N)cc1` it is -2.51%.
On the same count and under the same terms, the figure for `O=C(O)[C@@H](O)[C@H](O)[C@H](O)[C@@H](O)C(=O)O` is -1.67%; for `Cc1cc(C)c(NC(=O)CN(CC(=O)O)CC(=O)O)c(C)c1Br` it is -11.9%; for `CN1CCN(C2=Nc3ccccc3Sc3ccc(Cl)cc32)CC1` it is 15.3%.
For `CC(=O)Nc1ccc(OCC(O)CNC(C)C)cc1` (stereo not given), the activation was -14.2%.
The same measure, in the same setting: the figure for `Oc1ccc(CCNCCCCCCNCCc2ccccc2)cc1O` is 0%; for `Oc1cc(O)cc(C=Cc2ccc(O)c(O)c2)c1` it is 8.33%; for `Cc1[nH]cnc1CN1CCc2c(c3ccccc3n2C)C1=O` it is -13.4%.
On the same count and under the same terms, the result for `CC(C)(C)[C@H](NC(=O)c1ccc(N)c(Cl)c1)C(=O)N1CCC[C@@H]1C(=O)N[C@H](C#N)CC(=O)O` reads -1.07%.
Still for that read-out and setting: the figure for `Cc1ccc2ccc(Cl)cc2n1` is -5.08%.
For the compound `COc1cc2c(cc1OC)CN(C(=O)[C@H](C)N[C@@H](CCc1ccccc1)C(=O)O)[C@H](C(=O)O)C2`, the activation was -10.7%.
The same measure, in the same setting: the result for `Cc1cc(-n2nc3ccc(Cl)cc3n2)c(O)c(C(C)(C)C)c1` reads 19.8%; that for `Nc1nc(N)c(-c2ccccc2)s1`, -14.1%.
For the compound `CC1=C(C(=O)O)N2C(=O)[C@@H](NC(=O)[C@H](N)c3ccccc3)[C@H]2SC1`, the activation was -27.6%.
